High-throughput results (PubChem BioAssay)
Rows were chosen to be rich in hits. Some 6.5% of all compounds tested hit in one or more screens of this group.
LASV entry inh: inhibitors of Lassa virus binding or cell entry. AID 540256. Lassa virus pseudotype entry inhibition, cell reporter. Potency, µM (series often up to 37.9 µM), hits mostly inhibitors. actives 1.2% (n = 300,000); calls by dose curve; tested in HEK293 cells; note: nearly all actives have a fitted effect of over 50% in size
MARV entry inh: Marburg virus entry inhibition; Marburg virus pseudotyped entry inhibition, cell reporter; Potency, µM (titrated, usually from 37.8 µM), most hits filed as inhibitors; actives 1.8% (n = 300,000); calls by dose curve; tested in HEK293 cells
VACV mCherry inh: vaccinia inhibition (mCherry reporter); actives 0.63% (n = 310,000); Vaccinia virus mCherry reporter infection, fluorescence; AID 720579; Potency, µM (doses to about 36.5 µM), hits mostly inhibitors; calls by dose curve; tested in A549 cells; note: nearly all actives have a fitted effect of over 35% in size
HCMV antiviral: inhibitors of human cytomegalovirus | activity change, negative = inhibition, % at 57.5 µM | AID 1259415 | HFF cells, HCMV-luciferase reporter, 72 h; hits give low values | actives 4.5% (n = 410,000); in the data active = activity change below about -60%; inconclusive = no clear call, values can overlap the other calls; inactive = above about -39%
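Screen run at 2 compound doses on HFFs infected with reporter HCMV, MOI 1 PFU/cell. Luciferase activity from cell lysates at 72 h post infection gave inhibition relative to buffer-only and Salinomycin wells.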
FMDV inh: antivirals against foot and mouth disease virus; FMDV antiviral cell-based qHTS; Potency, µM (top dose mostly 57.9 µM), hits mostly inhibitors; actives 1.2% (n = 410,000); calls by dose curve; tested in HEK293T cells; note: read-out not given here; nearly all actives have a fitted effect of over 45% in size
VACV Venus inh: inhibitors of vaccinia virus (Venus reporter) | Vaccinia virus Venus reporter expression, fluorescence | Potency, µM (series often up to 36.5 µM), hits mostly inhibitors | actives 0.46% (n = 330,000); calls by dose curve; tested in A549 cells; note: nearly all actives have a fitted effect of over 30% in size
Of the large screens only hits and unclear results are named; the others gave an inactive call; ! = not active in a repeat.

C[C@H]1O[C@@H](O[C@H]2[C@@H](O)C[C@@H](O[C@H]3[C@@H](O)C[C@H](O[C@H]4CC[C@@]5(C)[C@H](CC[C@@H]6[C@@H]5CC[C@]5(C)[C@@H](C7=CC(=O)OC7)CC[C@]65O)C4)O[C@@H]3C)O[C@@H]2C)C[C@H](O)[C@@H]1O	VACV mCherry inh 12.6µM, VACV Venus inh 0.0251µM (no result: LASV entry inh, MARV entry inh, HCMV antiviral, FMDV inh)
COc1ccc(F)cc1CN1CCN(c2ncnc3scc(-c4ccccc4)c23)CC1	LASV entry inh inconclusive, MARV entry inh inconclusive, HCMV antiviral -75, FMDV inh inconclusive
CN(C)c1ccc(CN(C(=O)C2COc3ccccc3O2)C2CCS(=O)(=O)C2)cc1 (configuration not stated)	none
Cc1ccn2cc(-c3cccc(S(=O)(=O)N4CCCC4)c3)nc2c1	LASV entry inh inconclusive, MARV entry inh inconclusive, HCMV antiviral -64.1
COc1cc(NC(=O)c2cc(C)nc3c2c(C)nn3-c2ccccc2Cl)cc(OC)c1	MARV entry inh inconclusive, HCMV antiviral -65.8, FMDV inh inconclusive
CNC(=O)c1c(NC(=O)c2cc(=O)c3cc(C)c(C)cc3o2)sc2c1CCCC2	MARV entry inh inconclusive
CCOc1ccc2nc(NC(=O)c3ccccn3)sc2c1	LASV entry inh inconclusive, MARV entry inh inconclusive, VACV mCherry inh 7.9µM, HCMV antiviral -100, VACV Venus inh inconclusive
Cc1nc([N+](=O)[O-])c(Br)n1Cc1ccc(Cl)c(Cl)c1	FMDV inh 18µM (no result: LASV entry inh, MARV entry inh, VACV mCherry inh, VACV Venus inh)
O=C1CCC/C1=c1\s/c(=C\c2cccnc2)c(=O)n1-c1ccccc1	MARV entry inh inconclusive, HCMV antiviral -78.9, FMDV inh inconclusive
c1ccc(CCNc2ccc3c(c2)Cc2ccccc2-3)nc1	LASV entry inh inconclusive, MARV entry inh 1µM, VACV mCherry inh inconclusive
CCOC(=O)CCNC(=O)C1=CN2CCN(Cc3ccccc3C)C(=O)N=C2O1	none (no result: LASV entry inh, MARV entry inh, VACV mCherry inh, FMDV inh, VACV Venus inh)
CSc1ccc(CCNC(=O)CCCn2c(=O)c3cccn3c3ccccc32)cc1	none (no result: MARV entry inh)
O=C(c1ccc(Cl)cc1)C(CN1CCCCC1)c1ccccc1 (configuration not stated)	LASV entry inh inconclusive, MARV entry inh inconclusive, VACV mCherry inh inconclusive, HCMV antiviral -101, FMDV inh 14µM, VACV Venus inh 11µM
O=C1CCCCN1CCC(=O)N1CCOc2ccc(C(O)C3CCCCC3)cc2C1 (configuration not stated)	none (no result: LASV entry inh, MARV entry inh, HCMV antiviral)
COc1cc([C@@H]2c3cc4c(cc3[C@@H](O)[C@H]3COC(=O)[C@H]23)OCO4)cc(OC)c1O	VACV mCherry inh 11µM, VACV Venus inh inconclusive (no result: LASV entry inh, MARV entry inh, HCMV antiviral, FMDV inh)
COc1ccc(OC)c(C2SCCN2S(=O)(=O)c2cccc(C(F)(F)F)c2)c1 (configuration not stated)	HCMV antiviral -61 (no result: FMDV inh)
Cc1ccc(S(=O)(=O)c2nc(S(C)(=O)=O)sc2N2CCCCCC2)cc1	HCMV antiviral inconclusive (no result: LASV entry inh, MARV entry inh)
COc1ccccc1-c1ccnc(-n2ncc(C(=O)NCCc3cccnc3)c2C)n1	none (no result: LASV entry inh, MARV entry inh, HCMV antiviral)
Cc1cc2[nH]c3c(c[n+](C)c4ccccc34)c2cc1C	HCMV antiviral -98 (no result: LASV entry inh, MARV entry inh, VACV mCherry inh, VACV Venus inh)
COc1ccc2ccccc2c1CN1CCc2nnc(C(NS(C)(=O)=O)C(C)C)n2CC1 (configuration not stated)	none (no result: LASV entry inh, MARV entry inh, HCMV antiviral)
CCn1cc(C(=O)NCc2cccc(C(F)(F)F)c2)c(=O)c2ccc(C)nc21	HCMV antiviral -69 (no result: LASV entry inh, MARV entry inh, VACV mCherry inh, VACV Venus inh)
Cc1ccc2nc3sc(C(=O)Nc4ccc(F)cc4)cc3cc2c1	none (no result: MARV entry inh)
N#CC1=C(N)Oc2cc(Nc3ccccc3)ccc2C1c1ccncc1 (configuration not stated)	LASV entry inh inconclusive, MARV entry inh 17.8µM, FMDV inh inconclusive, VACV Venus inh inconclusive (no result: VACV mCherry inh)
CCCCN(CCC(=O)O)c1ccc(/C=C/c2ccnc3ccccc23)cc1	VACV mCherry inh inconclusive (no result: LASV entry inh, MARV entry inh, HCMV antiviral, FMDV inh)
Cc1ccc(C(Nc2ccccn2)c2ccc3cccnc3c2O)cc1 (configuration not stated)	LASV entry inh inconclusive, MARV entry inh inconclusive, VACV mCherry inh 11µM, HCMV antiviral -64, VACV Venus inh inconclusive
CN(CC(=O)Nc1ccc(Cl)cc1)C(=O)c1cccc(S(=O)(=O)N2CCN(Cc3ccccc3)CC2)c1	MARV entry inh inconclusive, HCMV antiviral -73, FMDV inh 22µM
N#C/C(=C\c1cccc(NC(=O)c2ccccc2Cl)c1)C(=O)NCCc1ccccc1	LASV entry inh inconclusive, MARV entry inh 11µM, HCMV antiviral inconclusive, FMDV inh 28µM
CC(=O)Nc1ccc(NC(=O)C(C)OC(=O)c2ccc(S(=O)(=O)N3CCCCCC3)cc2)cc1 (configuration not stated)	LASV entry inh inconclusive, MARV entry inh inconclusive, HCMV antiviral -71.9
C=CCOC(=O)C(C(C)=O)[C@@H](NC(=O)OC)c1ccc2ccccc2c1 (some centres not stated)	none (no result: LASV entry inh, VACV mCherry inh, HCMV antiviral, FMDV inh, VACV Venus inh)
COc1ccc(Cn2c(CCC(=O)NCc3cccc(Cl)c3)nc3cccnc32)cc1	none
Cc1c(C)n(Cc2ccccc2)c2ccc(C(=O)N3CCN(c4ccccc4F)CC3)cc12	none (no result: MARV entry inh)
COc1ccc(C(=O)N2CCN(c3ncnc4c(-c5ccccc5)nsc34)CC2)cc1	FMDV inh inconclusive
C#CCOCCOCCOCCNc1nc(N2CCN(C(=O)CCCCCCCCCCNC(=O)[C@H](CO)n3cc(CCCSC)nn3)CC2)nc(N2CCN(C(=O)CCCCCCCCCCNC(=O)[C@H](CO)n3cc(CCCSC)nn3)CC2)n1	VACV mCherry inh inconclusive, HCMV antiviral -71, VACV Venus inh inconclusive (no result: LASV entry inh, MARV entry inh)
CCOC(=O)C(C)/C(C)=N/NC(=O)c1cc2ccccc2cc1O (configuration not stated)	LASV entry inh inconclusive, MARV entry inh inconclusive, HCMV antiviral -74.0
O=C(COc1ccccc1C(=O)Nc1ccccc1)Nc1ccc2ccccc2c1	none (no result: LASV entry inh, MARV entry inh, HCMV antiviral, FMDV inh)
O=C(NCc1cccs1)C1CCN(c2ccc(S(=O)(=O)N3CCOCC3)cc2Cl)CC1	LASV entry inh inconclusive, MARV entry inh 1.1µM!, HCMV antiviral -86
CCOC(=O)C1(CCCc2ccccc2)CCN(C(=O)c2ocnc2C)CC1	LASV entry inh 2.82µM
COC(=O)[C@H]1[C@H](CO)[C@H]2Cn3c(ccc(Br)c3=O)[C@@H]1N2C(=O)NC(C)C	none (no result: LASV entry inh, MARV entry inh, VACV mCherry inh, FMDV inh, VACV Venus inh)
O=C(Cc1sc(-c2ccccc2)nc1-c1ccccc1)Nc1ccc(Cl)cc1	HCMV antiviral -76.0
CCOC(=O)c1c(NC(=O)C2CCCCC2C(=O)O)sc2c1CCCC2 (configuration not stated)	none (no result: LASV entry inh, VACV mCherry inh, HCMV antiviral, FMDV inh, VACV Venus inh)
O=C(OCCN1C(=O)c2cccc3c(N4CCOCC4)ccc(c23)C1=O)c1ccc(Cl)cc1Cl	LASV entry inh inconclusive, MARV entry inh inconclusive, VACV mCherry inh inconclusive, FMDV inh 16µM
COC(=O)CC(=O)CSc1nc2cc(C(=O)NCC(C)C)ccc2c(=O)n1CCc1ccccc1	LASV entry inh inconclusive, HCMV antiviral -93.6 (no result: MARV entry inh)
OC1(c2ccc(Cl)cc2)CCN(Cc2cn[nH]c2-c2ccccc2)CC1	MARV entry inh inconclusive, HCMV antiviral inconclusive
Cc1cccc(C)c1OCC(=O)NCC1(N2CCOCC2)CCCCC1	MARV entry inh inconclusive
